{
  "source": "PubChem BioAssay (NCATS)",
  "data": [
    {"experiment": "qHTS profiling of the MIPE4 collection as inhibitors of Plasmodium falciparum (DD2) proliferation (AID 743345)", "settings": "P. falciparum Dd2 in erythrocytes, SYBR Green DNA, 72 h; at 28.5 µM (top of the series) unless noted", "from_the_text": "Plasmodium falciparum is a virulent malarial parasite that kills 1-2 million people worldwide each year. Transmitted by mosquitoes, the sporozoite form of the parasite enters the blood stream to infect hepatocytes, where they become merozoites that infect red blood cells (erythrocytes). Within erythrocytes, merozoites begin a […] cycle of growth and division, after which the parasite is released to infect new red blood cells. Gametocytes, which form within erythrocytes as well, circulate in the bloodstream and are ingested by the mosquito, thereby completing the life cycle. To profile malarial isolates for differential chemical responses and to identify inhibitors of malarial growth, an assay that measures P. falciparum growth and replication within erythrocytes was employed. This assay uses a DNA binding fluorescent dye (SYBR Green) to detect parasite DNA following cell lysis. Because mature erythrocytes lack DNA, only Plasmodium-derived DNA is detected.\nThe SYBR Green viability assay was adapted from a method described previously (Plouffe et al., 2008). For screening 3 ul culture medium was dispensed into 1536 well black clear bottom plates (Aurora Biotechnologies) using a Multidrop Combi (Thermo Fisher Scientific Inc.), 23 nL compounds in DMSO were added by a pin tool (Kalypsys), and 5 ul of erythrocytes infected with P. falciparum (0.3% parasitemia, 2.5% hematocrit final concentration) were added. The plates were incubated at 37 C in a humidified incubator in 5% CO2 for 72 h, and 2 ul lysis buffer (20 mM Tris HCl, 10 mM EDTA, 0.16% saponin, 1.6% triton X, 10X SYBR Green I supplied as 10,000X […] by Invitrogen) was added to each well. The plates were mixed for 25 sec with gentle shaking and incubated overnight at room temperature in the dark. The following morning, fluorescence intensity at 485(14) nm excitation and 535(25) nm emission wavelengths was measured on an EnVision (Perkin Elmer) plate reader. Plate reads were normalized relative to the control inhibitor (0.29 uM artemisinin) and vehicle (DMSO) wells present on each plate and then corrected by an algorithm using vehicle-only control plates at the beginning and end of the compound plate stack.", "units": {"parasite growth remaining, % of DMSO control (lower = more inhibition)": "%"}, "values": [
      {"compound": "CCCNC(=O)Nc1ccc(Oc2ncnc3cc(OC)c(OC)cc23)cc1Cl", "parasite growth remaining, % of DMSO control (lower = more inhibition)": 61.5},
      {"compound": "C[C@H]1[C@H](NC(=O)C(=NOC(C)(C)C(=O)O)c2csc(N)n2)C(=O)N1S(=O)(=O)O", "parasite growth remaining, % of DMSO control (lower = more inhibition)": 91.7},
      {"compound": "COC(=O)C[C@](O)(CCCC(C)(C)O)C(=O)O[C@@H]1C(OC)=C[C@]23CCCN2CCc2cc4c(cc2[C@H]13)OCO4", "parasite growth remaining, % of DMSO control (lower = more inhibition)": 85.8},
      {"compound": "O=C1c2cccc(O)c2C(=O)c2c(O)cc(CO)cc21", "parasite growth remaining, % of DMSO control (lower = more inhibition)": 99.1},
      {"compound": "NC(=O)c1cccc(-c2cccc(OC(=O)NC3CCCCC3)c2)c1", "parasite growth remaining, % of DMSO control (lower = more inhibition)": 98},
      {"compound": "O=C1C[C@@H](c2ccc(O)cc2)Oc2cc(O)cc(O)c21", "parasite growth remaining, % of DMSO control (lower = more inhibition)": 72.2},
      {"compound": "OC[C@H]1OC(O)C[C@@H](O)[C@H]1O", "note": "(stereo not given in full)", "parasite growth remaining, % of DMSO control (lower = more inhibition)": 88.2},
      {"compound": "COc1cc(CNC(=O)CCCCC=CC(C)C)ccc1O", "parasite growth remaining, % of DMSO control (lower = more inhibition)": 103},
      {"compound": "O=C(C[C@@H]1NCCC[C@@H]1O)Cn1cnc2ccccc2c1=O", "parasite growth remaining, % of DMSO control (lower = more inhibition)": 6.53},
      {"compound": "CC(=O)N(O)CCCP(=O)(O)O", "parasite growth remaining, % of DMSO control (lower = more inhibition)": 18.6},
      {"compound": "Cc1cn([C@@H]2C[C@@H](O)[C@H](CO)O2)c(=O)[nH]c1=O", "parasite growth remaining, % of DMSO control (lower = more inhibition)": 92.6},
      {"compound": "NC(=O)c1ncn([C@@H]2O[C@H](CO)[C@@H](O)[C@@H]2O)n1", "parasite growth remaining, % of DMSO control (lower = more inhibition)": 90.2},
      {"compound": "CNC1[C@H](O)C(O[C@@H]2C(O)C(O[C@H]3O[C@H]([C@@H](C)NC)CC[C@H]3N)[C@@H](N)C[C@H]2N)OC[C@]1(C)O", "note": "(stereo not given in full)", "parasite growth remaining, % of DMSO control (lower = more inhibition)": 103},
      {"compound": "CN1c2cc(O)c(N=NC(N)=O)cc2CC1S(=O)(=O)O", "note": "(stereo not given)", "parasite growth remaining, % of DMSO control (lower = more inhibition)": 64.1},
      {"compound": "CC(=O)N[C@H]1[C@@H]([C@H](O)[C@H](O)CO)OC(C(=O)O)=C[C@@H]1N=C(N)N", "parasite growth remaining, % of DMSO control (lower = more inhibition)": 100},
      {"compound": "COc1ccc(CCC(=O)Nc2nc3ccc(Cl)cc3s2)cc1OC", "parasite growth remaining, % of DMSO control (lower = more inhibition)": 66.5},
      {"compound": "CCN1C[C@H](C)n2c(c(O)c3c(=O)n(Cc4ccc(F)c(Cl)c4)nc(C(=O)NC)c32)C1=O", "parasite growth remaining, % of DMSO control (lower = more inhibition)": 55.9},
      {"compound": "O=c1[nH]c(=O)n([C@H]2C[C@@H](O)[C@@H](CO)O2)cc1C=CBr", "parasite growth remaining, % of DMSO control (lower = more inhibition)": 118},
      {"compound": "CC1(C)CC(O)CC(C)(C)N1[O]", "parasite growth remaining, % of DMSO control (lower = more inhibition)": 97.3},
      {"compound": "CCOC1OC(=O)C[C@H]1NC(=O)[C@@H]1CCCN1C(=O)[C@@H](NC(=O)c1ccc(N)c(Cl)c1)C(C)(C)C", "note": "(stereo not given in full)", "parasite growth remaining, % of DMSO control (lower = more inhibition)": 97.4},
      {"compound": "C=C1C[C@@]2(O)O[C@@]3(C[C@H]2C(C)C)[C@H](C)CC[C@H]13", "parasite growth remaining, % of DMSO control (lower = more inhibition)": 75.7},
      {"compound": "Cc1ncc(C[n+]2csc(CCO)c2C)c(=O)[nH]1", "parasite growth remaining, % of DMSO control (lower = more inhibition)": 104},
      {"compound": "O=C(O)C(=O)Nc1cccc(C2=NN=N[N]2)c1", "parasite growth remaining, % of DMSO control (lower = more inhibition)": 99.9},
      {"compound": "CC(C)OC(=O)[C@H](C)N[P@](=O)(OC[C@H]1O[C@@H](n2ccc(=O)[nH]c2=O)[C@](C)(F)[C@H]1O)Oc1ccccc1", "parasite growth remaining, % of DMSO control (lower = more inhibition)": 95.7},
      {"compound": "CN(C)CCOc1ccc(C(=C(CCCl)c2ccccc2)c2ccccc2)cc1", "parasite growth remaining, % of DMSO control (lower = more inhibition)": 55.4},
      {"compound": "CC[C@H](CC#N)OC(=O)N[C@@H](C)c1cccc(NC(=O)Nc2ccc(-c3cnco3)c(OC)c2)c1", "parasite growth remaining, % of DMSO control (lower = more inhibition)": 66.9},
      {"compound": "Cc1cc(O)c2c(c1)C(=O)c1cc(O)cc(O)c1C2=O", "parasite growth remaining, % of DMSO control (lower = more inhibition)": 90.9},
      {"compound": "CCC(CC)[C@H](NC(C)=O)[C@@H]1[C@H](O)[C@@H](C(=O)O)C[C@@H]1N=C(N)N", "parasite growth remaining, % of DMSO control (lower = more inhibition)": 98.5},
      {"compound": "COc1cc([C@@H]2c3cc4c(cc3[C@H](O)[C@H]3COC(=O)[C@@H]23)OCO4)cc(OC)c1OC", "parasite growth remaining, % of DMSO control (lower = more inhibition)": 78.3},
      {"compound": "CC(=O)O[C@H]1C[C@@H]2CC[C@H]3[C@H]4C[C@H]([N+]5(C)CCCCC5)[C@@H](OC(C)=O)[C@@]4(C)CC[C@@H]3[C@@]2(C)C[C@H]1[N+]1(C)CCCCC1", "parasite growth remaining, % of DMSO control (lower = more inhibition)": 88},
      {"compound": "C[C@@H](c1ncncc1F)[C@](O)(Cn1cncn1)c1ccc(F)cc1F", "parasite growth remaining, % of DMSO control (lower = more inhibition)": 104},
      {"compound": "CON=C(C(=O)N[C@@H]1C(=O)N2C(C(=O)O)=C(Cn3ccc(=N)n3CCO)CS[C@H]12)c1csc(N)n1", "parasite growth remaining, % of DMSO control (lower = more inhibition)": 93.5},
      {"compound": "C[C@H](CCC(=O)O)[C@H]1CC[C@H]2[C@@H]3[C@H](O)C[C@@H]4C[C@H](O)CC[C@]4(C)[C@@H]3CC[C@]12C", "parasite growth remaining, % of DMSO control (lower = more inhibition)": 92.9},
      {"compound": "CN1C2CCC1CC(OC(=O)C(CO)c1ccccc1)C2", "note": "(stereo not given)", "parasite growth remaining, % of DMSO control (lower = more inhibition)": 94.5},
      {"compound": "CC(C(=O)O)c1ccc(-c2ccccc2)c(F)c1", "note": "(stereo not given)", "parasite growth remaining, % of DMSO control (lower = more inhibition)": 95.5},
      {"compound": "CC=CCC=CCCC(=O)[C@H]1O[C@@H]1C(N)=O", "parasite growth remaining, % of DMSO control (lower = more inhibition)": 87.5},
      {"compound": "Cc1cccc2c1CC[C@H](CN1CCC(c3c(Cl)cccc3Cl)CC1)C[C@@H]2O", "parasite growth remaining, % of DMSO control (lower = more inhibition)": 25.2},
      {"compound": "C#Cc1cccc(Nc2ncnc3cc(OCCOC)c(OCCO)cc23)c1", "parasite growth remaining, % of DMSO control (lower = more inhibition)": 36.9},
      {"compound": "O=C1CC[C@@]2(O)[C@H]3Cc4ccc(O)c5c4C2(CCN3CC2CC2)[C@H]1O5", "parasite growth remaining, % of DMSO control (lower = more inhibition)": 82},
      {"compound": "C[C@H](CCC(=O)O)[C@H]1CC[C@H]2[C@H]3[C@@H](CC[C@]12C)[C@@]1(C)CC[C@@H](O)C[C@H]1C[C@@H]3O", "parasite growth remaining, % of DMSO control (lower = more inhibition)": 12.3}
    ]}
  ]
}
